Experimental data from ChEMBL document CHEMBL4513216, “Probing the Open Global Health Chemical Diversity Library for Multistage-Active Starting Points for Next-Generation Antimalarials” (ACS Infect Dis, 2020).
About 2,700 (4%) of roughly 68,000 compounds showed an effect of 50% or more. Only a selection was taken, and strong results are over-represented in it overall.

test system: Plasmodium berghei; test: Screen against P. berghei liver stage (PbLuc), transformed with Luciferase, at 2uM; format: functional, HepG2; settings: tested at 2 uM

SMILES	INHIBITION
Cc1cc(C)n(C2CN(CC(O)COc3ccc(F)cc3)C2)n1 (configuration not stated)	12.31%
Cc1ccccc1CS(=O)(=O)CC(=O)N(C)Cc1ccccc1F	-38.35%
Cc1cnc(CN(C)C(=O)C23CNCC2CNC3)[nH]1 (configuration not stated)	-16.03%
Cc1ncc(CNCCO)c2cc(C(=O)c3ccc(Br)cc3)oc12	29.19%
COc1ncc(CN(C)C2CCN(C(C)C)CC2)cn1	36.08%
Cn1nnnc1SC1CCCN(c2cccc(F)c2)C1=O (configuration not stated)	14.65%
COc1cccc2c1ccn2CCNC(=O)CC(C)C	-55.67%
CCOc1ncccc1NC(=O)Nc1c(C)nn(C(C)C)c1C	-10.87%
O=C(NCC1CC1)c1ccc(NC(=O)c2ccco2)cc1	24.44%
CN1CCN(C[C@H]2CC[C@@H](Cc3ccc4c(c3)OCO4)O2)CC1	25.69%
O=C(NCc1nn(-c2ccccc2)c2c1CCC2)NC1CCC(O)CC1 (configuration not stated)	-43.23%
O=C(c1ccc(F)cc1F)N1CCN(C(=O)C2CCCCC2)CC1	16.54%
Cc1cn2c(n1)CCC(NC(=O)CCn1cncn1)C2 (configuration not stated)	19.64%
CC(NCc1ccncc1)c1cc(F)ccc1N1CCN(C)CC1 (configuration not stated)	24.88%
CC(C)c1ccc(CCC(=O)N(C)C2CCN(C)C2=O)cc1 (configuration not stated)	71.91%
CC(CNC(=O)N1CCSCC1)Cc1cccs1 (configuration not stated)	-49.29%
CN(Cc1ccc(Cl)s1)C(=O)c1ccccc1OCC(N)=O	54.75%
Cn1ccnc1CN1CCN(CC(O)c2cccc(F)c2)CC1 (configuration not stated)	-0.3%
CCc1cc(C(=O)N[C@@H]2CC[C@@H](N3CCOCC3)[C@@H]2O)no1	-49.75%
Cc1n[nH]c2c1C(c1cnn(C)c1)SCC(=O)N2 (configuration not stated)	73.96%
O=C(NCCCc1nc(=O)[nH][nH]1)Nc1ccc(Cl)cc1	23.64%
COC(=O)CCNC(=O)c1coc(COc2ccc(F)cc2)n1	56.16%
CCn1cc(CN2CCC(O)(Cn3ccc4ncccc43)CC2)cn1	22.39%
CC(C)(C)n1ncc(NCC(O)c2ccccc2C(F)(F)F)c(Cl)c1=O (configuration not stated)	6.26%
CC(C)n1nc(CNc2ncccn2)c2c1CN(C1CCOCC1)CC2	38.49%
Cc1[nH]c2ccccc2c1-c1ccnc(NCCN2CCCCC2)n1	-2.21%

SMILES	INHIBITION
CN(C)Cc1cnc2n1CCN(C(=O)C1CC=CC1)CC2	46.27%
OC1(c2ccc(F)cc2)CCN(Cc2ccccc2N2CCCC2)CC1	58.02%
c1ccc(-c2noc(C3CCN(CCCn4cncn4)CC3)n2)cc1	57.75%
CC(C)c1nccn1C1CCCN(C(=O)c2ccc3nncn3c2)C1 (configuration not stated)	72.31%
O=C(c1cc(=O)n(-c2ccccc2)[nH]1)N1CCOCC(O)C1 (configuration not stated)	4.12%
CC(C)CN1CCCC1c1ccc(C(=O)Nc2cn(C)nn2)s1 (configuration not stated)	-28.11%
CCSCc1ccnc(NC(=O)C2CCCO2)c1 (configuration not stated)	31.62%
O=C1CCCN1Cc1nnc2n1CCN(Cc1ccoc1)CC2	-11.91%
COCCN1C[C@H]2CCN(C(=O)c3cc(C)on3)CC[C@H]2S1(=O)=O	63.35%
COc1cc(CNCCn2cc(C)cn2)c2c(c1)CC(C)O2 (configuration not stated)	-11.26%
Cc1nn(C)c(Cl)c1C1CCCN1CC(=O)NCc1ccco1 (configuration not stated)	33.61%
CC(C)N(C)C(=O)CSCc1ccc(S(=O)(=O)N(C)C)o1	30.34%
NCCn1cc(C(=O)NCc2ccccc2Cn2cccn2)nn1	62.3%
CCCC(=O)N1CCC(c2cc3cccnc3c(O)n2)CC1	4.48%
COC(=O)[C@@H]1CN(C(=O)Nc2ccccc2)CCN1C(C)=O	-21.22%
NC1CCCCN(Cc2ccccc2CS(=O)(=O)c2ccccc2)C1 (configuration not stated)	21.97%
COc1cccc(CN2CCCC3(CCN(C(=O)[C@H]4CCCO4)C3)C2)c1 (some centres not stated)	21.89%
O=C(CN1CCC2(CCCN(CCO)C2=O)C1)NCCc1ccccc1 (configuration not stated)	-27.89%
CC1(C)O[C@@](C)([C@H]2CC3(CCN(c4cnccn4)CC3)CO2)CC[C@@H]1O	4.19%
CS(=O)(=O)c1ccccc1NC(=O)N[C@@H]1c2ccccc2C[C@@H]1O	-11.32%
CCc1ocnc1C(=O)Nc1ccc2ccn(CCN(C)C)c2c1	53.19%
CCc1cnc(CN(C)C2CCN(CCS(C)(=O)=O)C2)o1 (configuration not stated)	-29.5%
Cc1noc(C)c1CN1CCN(C(C)c2nc(C3CC3)no2)CC1 (configuration not stated)	33.22%
CCn1c(O)c(C(C)=O)c2cc(C)ccc21	30.48%
Cc1ccc(CN2CCc3ncnc(-c4ccc(F)cc4)c3CC2)o1	-23.71%
CCO[C@@H]1CC[C@H]2[C@H]1OCCN2C(=O)CC1=CCCCC1	-32.82%
